From PubChem BioAssay (NCI) come the findings set out here.

Among the test systems are T-47D breast; BT-549 breast; MDA-MB-435 melanoma; SW-620 colon; HCT-116 colon; HCC-2998 colon; KM12 colon; MCF7 breast.
Common to all, as to experiment: NCI-60 one-dose screen, 48 h (100 = growth as untreated, 0 = no growth, -100 = all killed)
Common to all, as to settings: 10 µM unless noted

About 83,000 compounds went through this panel and 20% of them were active in at least one assay; those are over-represented in the sample as a whole.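 Activity criterion: percent growth below 10, measured after cells in 96-well plates were exposed to a single compound concentration for 48 hours.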 A number with no mark means an inactive call. Calls of active or inactive are those of the source.

For `C[C@H]1C=C(C[C@@H](O)CC#CC#CCCCCC[C@@H](O)[C@H]2CCC(=O)O2)C(=O)O1`, the growth with T-47D breast is 92.8%; in the experiment on BT-549 breast it was 112%; with MDA-MB-435 melanoma, 111%; with SW-620 colon, 103%; in the experiment on HCT-116 colon, 83.2%; in the experiment with HCC-2998 colon, 105%. The growth in the experiment on KM12 colon was 110%.
Take `CCOc1cccc(Nc2nc(N)nc3[nH]c4ccc(O)cc4c23)c1`: the growth is 18.8% with T-47D breast; 68.8% with BT-549 breast; 84.2% in the experiment on MDA-MB-435 melanoma; 76.1% with SW-620 colon; 72.9% in the experiment on HCT-116 colon; 89.8% in the experiment on HCC-2998 colon. For the same molecule, the growth in the experiment with KM12 colon was 87.6%.
In the case of `c1coc(CSc2ncnc3nc[nH]c23)c1`, the growth in the experiment on T-47D breast was 93.6%; with BT-549 breast, 120%; with MDA-MB-435 melanoma it was 116%; in the experiment on SW-620 colon, 97.9%; in the experiment on HCT-116 colon, 97.7%; in the experiment on HCC-2998 colon, 107%. In the experiment with KM12 colon, the growth is 102%.
Consider `Cc1ccc(NC(=O)CN2CCOCC2)cc1Cl`, for which the growth with T-47D breast is 88.7%; in the experiment with BT-549 breast, 77%; in the experiment with MDA-MB-435 melanoma, 100%; in the experiment with SW-620 colon, 98.5%; in the experiment with HCT-116 colon, 80.5%; in the experiment with HCC-2998 colon it was 96.8%. Moreover, in the experiment with KM12 colon, the growth was 103%.
Consider `COc1ccc(-c2cc3ccc(N(C)C)cc3nc2N)c(F)c1`, for which the growth was 24.3% with T-47D breast; 18.8% in the experiment with BT-549 breast; 13.9% in the experiment with MDA-MB-435 melanoma; 42.5% with SW-620 colon; 19.3% with HCT-116 colon; 51.8% with HCC-2998 colon. For the same molecule, in the experiment with KM12 colon, the growth was 35%.
`C=CCn1c(SCC(=O)Nc2ccc(/C(C)=N\O)cc2)nnc1-c1cc(-c2ccc(OC)cc2)nc2ccccc12`: the growth with T-47D breast was -4.63% (active); in the experiment with BT-549 breast, 35.6%; with MDA-MB-435 melanoma it was 46.1%; in the experiment on SW-620 colon, 39.4%; with HCC-2998 colon, 45.8%; in the experiment on KM12 colon it was 29%.
For `CCc1c2cc(Cl)ccc2n2cc(Cc3ccccc3)[nH]c(=O)c12`, the growth in the experiment on T-47D breast is 104%; in the experiment on BT-549 breast it was 101%; in the experiment with MDA-MB-435 melanoma, 102%; in the experiment on SW-620 colon, 99.4%; in the experiment on HCC-2998 colon, 97.1%; in the experiment with KM12 colon, 98%.
On to `COc1ccc(-c2ccc(NC(=O)Nc3ccc(Cl)c(C(F)(F)F)c3)c(C)n2)cc1`, for which the growth was 21.5% in the experiment with T-47D breast; 66.2% in the experiment with BT-549 breast; 71.9% with MDA-MB-435 melanoma; 67% in the experiment with SW-620 colon; 23.7% in the experiment on HCT-116 colon; 69.2% in the experiment with HCC-2998 colon. For the same molecule, the growth in the experiment on KM12 colon was 37.4%.
Turning to `Cc1c(F)cccc1NC(=O)c1sc2nc3c(cc2c1N)CCCCC3`, the growth in the experiment on T-47D breast was 63.6%; in the experiment with BT-549 breast it was 73.6%; in the experiment with MDA-MB-435 melanoma it was 9.59% (active); with SW-620 colon, 25%; with HCT-116 colon, 49.8%; in the experiment on HCC-2998 colon it was 75.8%. The growth in the experiment with KM12 colon is 34.8%.
Consider `CCCOC(=O)c1ccc([N+](=O)[O-])o1`, for which the growth is 114% with T-47D breast; 107% with MDA-MB-435 melanoma; 97.2% in the experiment on SW-620 colon; 94.2% with MCF7 breast; 105% with HCT-116 colon; 121% in the experiment with HCC-2998 colon. Moreover, the growth in the experiment with KM12 colon was 101%.
Consider `Cc1cccc[n+]1CCC[n+]1ccccc1C`, for which the growth with T-47D breast is 85.6%; in the experiment with MDA-MB-435 melanoma, 102%; with SW-620 colon, 107%; in the experiment with MCF7 breast it was 96.5%; with HCT-116 colon, 86.1%; in the experiment with HCC-2998 colon, 107%. For the same molecule, the growth in the experiment on KM12 colon is 100%.
Take `C[C@]12CC[C@@H]3c4ccc(O)c(N)c4CC[C@H]3[C@@H]1CC[C@@H]2O`: the growth in the experiment with T-47D breast is 124%; in the experiment on MDA-MB-435 melanoma, 108%; with SW-620 colon it was 122%; in the experiment on MCF7 breast, 116%; in the experiment on HCT-116 colon, 89.9%; in the experiment on HCC-2998 colon, 120%. Further, the growth with KM12 colon was 103%.
In the case of `COc1ccccc1P(c1ccccc1OC)c1ccccc1OC`, the growth was 87.6% in the experiment on T-47D breast; 115% in the experiment with MDA-MB-435 melanoma; 103% in the experiment with SW-620 colon; 95.9% in the experiment with MCF7 breast; 94.2% with HCT-116 colon; -97.4% (active) with HCC-2998 colon. The growth in the experiment with KM12 colon is 86.4%.
With `CNC(=O)NN`, the growth with T-47D breast is 92.3%; with MDA-MB-435 melanoma, 102%; in the experiment with SW-620 colon it was 93.7%; in the experiment with MCF7 breast it was 98.1%; in the experiment with HCT-116 colon, 93.6%; in the experiment on HCC-2998 colon it was 101%. Moreover, the growth in the experiment on KM12 colon is 101%.
As for `Cc1cc[n+](CCCC[n+]2ccc(C)cc2)cc1`, the growth is 105% in the experiment on T-47D breast; 102% in the experiment on MDA-MB-435 melanoma; 103% with SW-620 colon; 96.3% with MCF7 breast; 100% in the experiment with HCT-116 colon; 103% in the experiment on HCC-2998 colon. The growth with KM12 colon is 90.5%.
In the case of `CC(C)CCC[C@@H](C)[C@H]1CC[C@H]2[C@@H]3CC=C4N(c5ccccc5)C(=O)CC[C@]4(C)[C@H]3CC[C@]12C`, the growth is 95% in the experiment on T-47D breast; 100% in the experiment on MDA-MB-435 melanoma; 99.8% in the experiment on SW-620 colon; 89.5% in the experiment with MCF7 breast; 99.2% with HCT-116 colon; 102% in the experiment with HCC-2998 colon. For the same molecule, in the experiment on KM12 colon, the growth was 105%.
For `CC(=O)c1cc2c(c(O)c1C)C(=O)C(=O)c1c(O)cccc1-2`, the growth with T-47D breast is -28.5% (active); with MDA-MB-435 melanoma, -84.3% (active); in the experiment with SW-620 colon it was -69% (active); with MCF7 breast, -55.6% (active); in the experiment on HCT-116 colon, -85.9% (active); in the experiment with HCC-2998 colon, -84.2% (active). The growth with KM12 colon was -50.5% (active).
Regarding `COc1ccc(N)c(S)c1`, the growth in the experiment on T-47D breast is 89.5%; in the experiment on MDA-MB-435 melanoma, 106%; in the experiment with SW-620 colon, 93.6%; in the experiment on MCF7 breast it was 94.4%; with HCT-116 colon, 92.5%; with HCC-2998 colon, 103%. The growth in the experiment on KM12 colon was 105%.
For the molecule `Nc1ccc(S(=O)(=O)Nc2ccnn2-c2ccccc2)cc1`, the growth is 104% in the experiment on T-47D breast; 97% with MDA-MB-435 melanoma; 101% in the experiment with SW-620 colon; 101% in the experiment with MCF7 breast; 109% in the experiment with HCT-116 colon; 98.8% with HCC-2998 colon. Moreover, the growth in the experiment with KM12 colon is 105%.
Regarding `CCC(N)(C(=O)O)c1ccc(F)cc1` (centres undefined), the growth is 111% in the experiment on T-47D breast; 105% in the experiment with MDA-MB-435 melanoma; 110% in the experiment with SW-620 colon; 93.5% in the experiment on MCF7 breast; 91.3% in the experiment with HCT-116 colon; 95.4% in the experiment with HCC-2998 colon. Moreover, in the experiment with KM12 colon, the growth is 105%.
On to `O=[N+]([O-])c1ccc(NS(=O)(=O)c2ccccc2)c2ccccc12`, for which the growth in the experiment on T-47D breast is 32%; in the experiment on MDA-MB-435 melanoma it was 36.8%; with SW-620 colon, 49.6%; in the experiment with MCF7 breast, 42.3%; with HCT-116 colon, 44.6%; in the experiment with HCC-2998 colon, 36.7%. Also, in the experiment on KM12 colon, the growth is 40.1%.
As to `Cc1ccc2c(c1)Nc1ccc(C)cc1C2(C)C`, the growth is 80.6% in the experiment on T-47D breast; 98.3% with MDA-MB-435 melanoma; 103% in the experiment with SW-620 colon; 86.9% in the experiment on MCF7 breast; 89.3% with HCT-116 colon; 104% in the experiment on HCC-2998 colon. Moreover, the growth in the experiment with KM12 colon is 110%.
Regarding `O=C1CN(CCN2CC(=O)NC(=O)C2)CC(=O)N1`, the growth is 99.2% in the experiment on T-47D breast; 90.4% with MDA-MB-435 melanoma; 118% in the experiment on SW-620 colon; 104% in the experiment on MCF7 breast; 93.6% in the experiment on HCT-116 colon; 112% in the experiment on HCC-2998 colon. Further, in the experiment with KM12 colon, the growth was 99.5%.
As to `O=C1C(SCCO)=C(SCCO)C(=O)N1c1ccc(-c2ccccc2)cc1`, the growth is 24% in the experiment with T-47D breast; 92.2% in the experiment on MDA-MB-435 melanoma; -66.9% (active) in the experiment with SW-620 colon; 80.5% in the experiment on MCF7 breast; 13.7% with HCT-116 colon; 79.8% in the experiment on HCC-2998 colon. Moreover, the growth in the experiment on KM12 colon was 83.4%.
Regarding `COc1ccc(Cl)cc1NC(=O)c1cc2c([nH]1)-c1nc(N)sc1CCC2`, the growth is 88.2% in the experiment with T-47D breast; 103% in the experiment on MDA-MB-435 melanoma; 107% in the experiment on SW-620 colon; 98.9% in the experiment on MCF7 breast; 110% in the experiment with HCT-116 colon; 109% with HCC-2998 colon. In the experiment on KM12 colon, the growth is 97.3%.
For the molecule `COc1cccc(/C=N/C(=S)NC2(C)C3CCC(C3)C2(C)C)c1O` (centres undefined), the growth in the experiment on T-47D breast was 56.5%; in the experiment with MDA-MB-435 melanoma, 89.8%; with SW-620 colon it was 78.9%; with MCF7 breast, 47.8%; in the experiment on HCT-116 colon, 53.4%; in the experiment on HCC-2998 colon, 108%. Moreover, in the experiment with KM12 colon, the growth was 87.8%.
Consider `CCOC(=O)c1cnc2c(OC)ccc(OC)c2c1Cl`, for which the growth in the experiment on T-47D breast is 116%; in the experiment with MDA-MB-435 melanoma, 104%; in the experiment on SW-620 colon, 107%; in the experiment with MCF7 breast, 108%; with HCT-116 colon, 108%; in the experiment on HCC-2998 colon, 117%. Besides, the growth in the experiment with KM12 colon is 101%.
As for `N#CC(C#N)=C(C#N)c1c[nH]c2ccccc12`, the growth is 60.8% in the experiment with T-47D breast; 95.6% with MDA-MB-435 melanoma; 62.4% with SW-620 colon; 74.7% in the experiment on MCF7 breast; 85.4% with HCT-116 colon; 106% in the experiment with HCC-2998 colon. In addition, in the experiment with KM12 colon, the growth was 102%.
